Assay outcomes: PubChem BioAssay, National Center for Advancing Translational Sciences (NCATS)
SMN2 splice enh – SMN2 splice variant enhancement; HEK293 SMN2-luciferase splicing reporter, luminescence, 30-36 h; Potency, µM (top dose mostly 46.1 µM), without a hit: top-dose activity change, positive = activation, most hits filed as activators; 210,000 compounds, 2.8% hits; AID 1458; note: % of control where 0% means no effect; nearly all actives have a fitted effect of over 55% in size
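HEK293 cells carry an SMN2 minigene-luciferase reporter in which exon 7 inclusion puts luciferase in frame. Cells were seeded at 2000 cells/well, attached for 10-12 hours, then exposed to compounds for 30-36 hours at 37C before ONE-Glo luminescence.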
NPC1 prom act – activators of NPC1 promoter; 320,000 compounds, 2.4% hits; AID 485313; Huh7 NPC1 promoter luciferase reporter, 24 h; Potency, µM (top dose mostly 9.22 µM), for inactives: at the top dose activation, most hits filed as activators; note: % of control where 0% means no effect; nearly all actives have a fitted effect of over 60% in size
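Luminescence read-out of NPC1 promoter-driven luciferase in stably transfected Huh7 cells; compounds delivered in DMSO and left 24 h at 37C, 5% CO2, qHTS titration format.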
ELG1 genotox – inducers of genotoxicity in HEK293T ELG1-luciferase cells. 330,000 compounds, 1.3% hits. Potency, µM (doses to about 46 µM), for inactives: at the highest dose activity change, positive = activation, hits mostly activators. HEK293T ELG1-luciferase reporter, luminescence, 16 h. AID 504466; note: % of control where 0% means no effect; nearly all actives have a fitted effect of over 60% in size
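HEK293T cells expressing luciferase-tagged ELG1 were exposed to compound or DMSO vehicle for 16 hr at 37 °C and 5% CO2. Luciferase activity was then measured with ONE-Glo after 30 min at room temperature.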
FLuc modulator – counter-screen for miR-21 project: firefly luciferase inhibitors or activators | P08659 | purified FLuc, Km substrates, luminescence inhibition | Potency, µM (titrated, usually from 57.5 µM), inactives show at the top dose activity change, negative = inhibition, usual class: inhibitors | 360,000 compounds, 6.9% hits | AID 588342;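 note: plate controls were vehicle for no effect and reference inhibitor for full effect; nearly all actives have a fitted effect of over 55% in size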
Target sequence (P08659 whole entry, looked up): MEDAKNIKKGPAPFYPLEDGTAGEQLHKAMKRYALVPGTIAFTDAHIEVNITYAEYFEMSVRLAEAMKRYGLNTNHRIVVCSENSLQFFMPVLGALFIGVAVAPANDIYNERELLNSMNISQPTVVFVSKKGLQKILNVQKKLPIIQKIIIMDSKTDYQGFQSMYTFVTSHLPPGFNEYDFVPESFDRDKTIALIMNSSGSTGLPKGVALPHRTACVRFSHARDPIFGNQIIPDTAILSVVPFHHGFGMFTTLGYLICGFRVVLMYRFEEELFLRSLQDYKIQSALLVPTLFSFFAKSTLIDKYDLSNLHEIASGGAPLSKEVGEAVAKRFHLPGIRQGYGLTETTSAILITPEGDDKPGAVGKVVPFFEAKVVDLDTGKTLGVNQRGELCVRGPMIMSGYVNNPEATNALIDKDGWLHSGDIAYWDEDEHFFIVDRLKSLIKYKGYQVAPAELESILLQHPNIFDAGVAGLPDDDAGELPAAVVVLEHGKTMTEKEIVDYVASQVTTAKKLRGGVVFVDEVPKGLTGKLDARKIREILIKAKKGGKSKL
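Purified P. pyralis luciferase (10nM final) with 10uM D-luciferin and 10uM ATP (Km levels) in 50mM Tris acetate pH 7.5, 10mM Mg acetate, 0.01% Tween-20, 0.05% BSA; qHTS 6-point titration, ~60 µM downward; luminescence read.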
Rab9 promoter act – activators of Rab9 promoter; Huh7 Rab9 promoter-luciferase reporter, luminescence, 24 h; Potency, µM (top dose mostly 9.22 µM), without a hit: at the top dose activation, negative = inhibition, most hits filed as activators; 320,000 compounds, 2.8% hits; AID 485297; note: % of control where 0% means no effect; nearly all actives have a fitted effect of over 60% in size
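Huh7 cells stably carrying Rab9 promoter–luciferase reporter, plated 1500 cells/well, compound added after 2 h and incubated 24 h at 37 °C; luciferase luminescence then read after 10 min with detection reagent.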
Starred values were filed as active, the others as inactive; ? = inconclusive; nt = not tested or not shown; [ ] = another dose, or the depositor's remark. A selection: hits, their analogues and other compounds. The true share with any hit is near 7.4%. Calls come from the whole dose curve; as a rule, active = well fitted curve in the direction sought with a large enough effect; inconclusive = small, poorly fitted or top-dose-only effect, or another doubt; inactive = no such curve, though single readings can be large; an effect the other way counts as inactive or inconclusive. Potency is the fitted concentration of half-maximal effect.

SMILES | SMN2 splice enh | NPC1 prom act | ELG1 genotox | FLuc modulator | Rab9 promoter act
CCCCCc1ccc(-c2ccc(C(=O)Oc3ccc(C(=O)OC)cc3)cc2)nc1 | -46.3% | nt | nt | 12µM* | nt
CCOC(=O)c1cccc(NC(=O)CCc2c(C)nn(-c3ccc(N4CCCCC4)nn3)c2C)c1 | nt | nt | nt | 10.7µM* | nt
CCc1ccccc1NC(=O)N1CCc2ccccc21 | nt | 0.9% | 11.5% | ? | 3.1%
COc1ccc(/C=N/N2CCN(c3ccccc3OC)CC2)cc1OC | 17.0% | -5.3% | ? | ? | 0.7%
O=C(Nc1cccnc1)c1sc2cccc(F)c2c1Cl | ? | ? | -2.7% | 8.49µM* | ?
COc1ccc(-c2cc(C(=O)N/N=C(\C)c3cccnc3)c3ccccc3n2)cc1 | nt | ? | ? | 0.675µM* | ?
CCc1ccc(C(=O)c2cn(CC(=O)NCCc3ccccc3)c3nc(C)ccc3c2=O)cc1 | nt | nt | nt | -4.6% | nt
CCCc1ccc(OCc2ccc(C(=O)Nc3ccccc3C(=O)OC)o2)cc1 | ? | nt | nt | 19µM* | nt
CCN1C(=O)/C(=C\c2ccncc2)SC1=S | nt | -0.5% | -0.3% | -0.5% | 0.6%
COc1ccc(Oc2ccc(C(F)(F)F)cc2NC(=O)c2ccc(OC)cc2)cc1 | nt | -3.5% | -4.1% | -2.5% | -5.4%
Nc1c(C(=O)Nc2ccccc2)nnn1-c1ccc2c(c1)OCCO2 | nt | 0.224µM* | 0.184µM* | 0.849µM* | 0.1µM*
C=CCNc1nc2c3ccccc3n(C(C)=O)c2s1 | -3.0% | 21.4% | ? | 23.9µM* | 23.4%
CCOc1ccc(Nc2oc(-c3ccc(Cl)cc3)nc2C#N)cc1 | ? | 25.0% | ? | ? | 1.8%
COc1ccc(Nc2nc(NCc3ccco3)nc(N/N=C/c3ccc(O)cc3)n2)cc1 | nt | -1.2% | -6.9% | 15.1µM* | 0.7%
Cc1ccc(S(=O)(=O)N2CCOCC2)cc1C(=O)OCC(=O)c1ccc(Br)cc1 | nt | 0.2% | -2.5% | 3.79µM* | -4.2%
CC1=NC(=O)C(N=Nc2cccc(O)c2)N1c1ccccc1 (stereo not given) | -10.6% | -5.9% | 14.6µM* | 6.75µM* | 7.1%
O=C(O)c1cc(-c2ccc(/C=N/N3C(=O)C4C5C=CC(CC5)C4C3=O)o2)ccc1Cl (stereo not given) | nt | 0.9% | 3.4% | 19µM* | 1.1%
Cc1ccc2cc3cc(C(=O)NC4CCCCC4)oc3nc2c1 | nt | ? | -3.8% | ? | ?
Cc1c(C(=O)O)cccc1-c1ccc(/C=N/Nc2ccc(Br)cc2)o1 | nt | ? | ? | 12µM* | ?
Cc1ccc(N2C(=O)C3C(C2=O)C2C=CC3C23CC3)cc1 (stereo not given) | -7.5% | 10.4% | 6.2% | 10.7µM* | 11.2%
CC(=O)c1ccc(OCc2cc(C(=O)N3CCCCC3c3cccnc3)no2)cc1 (stereo not given) | nt | ? | ? | 26.9µM* | ?
Cc1cc(N/N=C/c2ccccc2)nc(N)n1 | nt | 27.5% | ? | 16.9µM* | 27.4%
COC(=O)c1cc2c(C)nn(-c3ccccc3)c2s1 | 15.4% | 28.8% | 12.8% | -18.2% | 6.0%
Cc1[nH]c2ccc(C(=O)N3CCN(c4ccccc4F)CC3)cc2c1C | nt | nt | nt | -15.3% | nt
COc1ccc(NC(=O)C(=O)c2cn(CC(=O)N3CCCC3)c3ccccc23)cc1OC | nt | -11.2% | -12.1% | ? | 4.2%
SMILES | SMN2 splice enh | NPC1 prom act | ELG1 genotox | FLuc modulator | Rab9 promoter act
CC(C)(C)Nc1oc(-c2ccccc2)nc1-c1ccc(C(F)(F)F)cc1 | 9.1% | nt | nt | nt | nt
CC1CCCCC1NC(=O)CCS(=O)(=O)c1cc2c(cc1Cl)NC(=O)CO2 (stereo not given) | nt | -4.4% | 2.1% | 3.0% | -2.0%
Cc1cc(C)n2nc(C(=O)OCC(=O)N(CC(C)C)C3CCS(=O)(=O)C3)nc2n1 (stereo not given) | nt | nt | 1.1% | nt | nt
COc1ccc(OC)c(Nc2ccc(Nc3cc(OC)ccc3OC)nn2)c1 | -13.1% | -1.4% | -2.8% | 2.6% | -2.0%
CC(NC(=O)COC(=O)c1cc(NS(=O)(=O)c2ccc(Cl)c([N+](=O)[O-])c2)ccc1O)C1CC2CCC1C2 (stereo not given) | -17.5% | -14.0% | -19.5% | 6.3% | -8.8%
Cc1ccc(NC(=O)CCc2c(C)nn(-c3ccc(N4CCCCC4)nn3)c2C)cc1 | nt | 1.58µM* | 9.7%[9.26 µM] | 10.7µM* | ?
CCCn1c(O)c(C=Nc2ccccc2)sc1=S | nt | 13.5% | ? | 21.3µM* | ?
CCc1ccc(Nc2nnc(SCC(=O)Nc3cccnc3Cl)s2)cc1 | nt | -2.7% | 5.9% | 1.35µM* | 4.0%
COc1ccccc1/C=C/C=N/n1c(-c2ccccn2)n[nH]c1=S | nt | 18.2% | ? | 16.9µM* | ?
Clc1ccc(-c2ccc(CNCc3ccccn3)o2)cc1 | nt | ? | 4.1% | 15.1µM* | 24.0%
Cc1ccc(C)c(C(=O)COC(=O)CCN2C(=O)C3C4CCC(C4)C3C2=O)c1 (stereo not given) | nt | -5.4% | 2.4% | 12µM* | 1.9%
S=c1[nH]nc(-c2ccncc2)n1/N=C/C(Cl)=C\c1ccccc1 | 11.2µM* | 3.55µM* | -5.3% | -7.9% | 3.16µM*
Cc1nnc(SCc2ccc(F)cc2Cl)s1 | ? | 3.55µM* | ? | 23.9µM* | ?
O=S1(=O)N=C(Nc2nc3c(s2)CCCC3)c2ccccc21 | 3.98µM* | 2.51µM* | ? | 0.849µM* | 1.41µM*
CCCCn1c(N)c(N(CCOC)C(=O)c2c(-c3ccccc3)noc2C)c(=O)[nH]c1=O | nt | -1.1% | -3.8% | 1.8% | -6.2%
O=C(NCCCNc1ccc(C(F)(F)F)cc1[N+](=O)[O-])c1cc(F)c(F)cc1Cl | -29.4% | -2.7% | -4.4% | -7.5% | -7.7%
Nc1nc(NC(=O)c2ccc(Cl)cc2)nn1-c1ccccc1 | 16.6% | 7.6% | -2.9% | 19µM* | 10.1%
Cc1ccc(NC(=O)c2ccc3nc[nH]c3c2)cc1C | 11.2µM* | 2.82µM* | ? | 9.53µM* | 1.78µM*
Cc1ccc(OCC(=O)Nc2cccc(O)c2)cc1C | -5.0% | ? | ? | 5.36µM* | ?
COc1ccccc1Nc1nc(C)cs1 | ? | -2.0% | -1.6% | 26.9µM* | 6.7%
COc1ccc(Nc2cc3n(c(=O)n2)CCc2cc(OC)c(OC)cc2-3)cc1 | nt | 1.8% | 14.5% | ? | 0.4%
Cn1cc(C(=O)N/N=C/C(Br)=C\c2ccccc2)ccc1=O | 14.6% | -7.4% | 14.5% | ? | 11.4%
COc1ccc(NC(=O)CC2C(=O)N(c3cccc(OC)c3)C(=O)N2Cc2cccnc2)cc1 (stereo not given) | nt | nt | nt | -2.1% | nt
O=C(Cc1ccc(Cl)cc1)N/N=C1\CCCc2ccccc21 | -21.4% | -6.4% | -4.4% | -3.1% | -6.3%
C=CCNC(=O)c1cc(-c2ccc3c(c2)OCO3)on1 | nt | 0.447µM* | ? | 2.13µM* | 0.562µM*
COc1ccc(OC)c(NC(=O)COCc2cc(-c3ccc(F)cc3)on2)c1 | nt | nt | nt | -3.3% | nt
Cc1cc2ncn(/N=C/c3cc(Br)ccc3O)c2cc1C | -1.3% | 10.3% | -1.9% | -1.9% | 2.2%
C/[N+]([O-])=C/c1c(OCc2ccccc2)ccc2ccccc12 | nt | ? | ? | 4.6% | ?
COc1ccc(N/C=C/C(=O)c2sc(-c3ccccc3)nc2C)cc1 | -13.5% | -2.2% | -5.7% | 6.75µM* | -2.3%
